“And” between values parts separate entries of the source, which are not always exact repeats. Equal values may be shown once. About 83,000 compounds went through this panel and 20% of them were active in at least one assay; those are over-represented in the sample as a whole.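 Negative percent growth values reflect cell death: -40 means 40% of the cells present at the start died, and -100 means all died.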 The source made the active and inactive calls. How the source made its calls: active means growth percent below 10; inactive means the rest.
Columns and labels:
Test in all cases: NCI-60 one-dose screen, 48 h (100 = growth as untreated, 0 = no growth, -100 = all killed)
Settings in all cases: 10 µM unless noted
[1] = tested on: SK-MEL-2 melanoma
[2] = tested on: EKVX NSCLC
[3] = tested on: SN12C renal
[4] = tested on: TK-10 renal
[5] = tested on: CAKI-1 renal
[6] = tested on: A498 renal
[7] = tested on: CCRF-CEM leukemia
[8] = tested on: MOLT-4 leukemia
[9] = tested on: UO-31 renal
[10] = tested on: ACHN renal

SMILES | growth [1] | growth [2] | growth [3] | growth [4] | growth [5] | growth [6] | growth [7] | growth [8] | growth [9] | growth [10]
CN(C)C(=N)N=C(N)N | 106% (inactive) and 25.1% (inactive) | 113% (inactive) | 95.3% (inactive) and 127% (inactive) | 119% (inactive) and 149% (inactive) | 115% (inactive) | 128% (inactive) and 106% (inactive) | 79.9% (inactive) | 95.6% (inactive) and 131% (inactive) |  | 
C(=N\OCCc1ccccc1)/c1ccccn1 | 124% (inactive) and 104% (inactive) | 115% (inactive) and 106% (inactive) | 119% (inactive) and 109% (inactive) |  | 105% (inactive) and 100% (inactive) | 96.3% (inactive) and 85.7% (inactive) | 106% (inactive) and 94.6% (inactive) | 101% (inactive) and 93.1% (inactive) | 109% (inactive) and 98% (inactive) | 110% (inactive) and 107% (inactive)
OCCCc1ccccc1 | 106% (inactive) | 110% (inactive) | 96.5% (inactive) |  | 104% (inactive) | 110% (inactive) |  | 111% (inactive) | 72.6% (inactive) | 
COc1ccc2oc3c(ccc[n+]3C)c(=O)c2c1 | 99.6% (inactive) | 93.3% (inactive) | 110% (inactive) |  | 98.2% (inactive) | 95.7% (inactive) | 110% (inactive) | 103% (inactive) | 91.9% (inactive) | 99.1% (inactive)
O=C(/C=C/C=C/c1ccc2c(c1)OCO2)N1CCCCC1 | 128% (inactive) and 57.5% (inactive) | 78.9% (inactive) and 95.9% (inactive) | 97.9% (inactive) and 100% (inactive) | 157% (inactive) and 175% (inactive) | 92.6% (inactive) and 106% (inactive) | 92.7% (inactive) and 83.6% (inactive) |  | 98.3% (inactive) and 84% (inactive) |  | 106% (inactive)
CN(C)C(=S)N(C)C | 104% (inactive) | 127% (inactive) | 104% (inactive) | 99.2% (inactive) | 98.6% (inactive) | 120% (inactive) | 97.5% (inactive) | 109% (inactive) |  | 104% (inactive)
N#CC(=S)Nc1ccc(Cl)c(Cl)c1 | -26.4% (active) | 10.9% (inactive) | -7.92% (active) |  | -6.76% (active) | -12% (active) | 28.4% (inactive) | 15.8% (inactive) | -1.39% (active) | 
Nc1c(S(=O)(=O)O)cc(Br)c2c1C(=O)c1ccccc1C2=O | 91.8% (inactive) | 101% (inactive) | 107% (inactive) and 112% (inactive) |  | 101% (inactive) and 95% (inactive) | 114% (inactive) and 96.6% (inactive) | 98.3% (inactive) | 99.7% (inactive) and 91.1% (inactive) | 77.4% (inactive) and 67.5% (inactive) | 108% (inactive) and 107% (inactive)
CC1(CO)CCCC1NCCNC1CCCC1(C)CO (stereo not given) | 89.9% (inactive) and 110% (inactive) | 101% (inactive) | 98% (inactive) and 103% (inactive) |  | 99.5% (inactive) and 92.3% (inactive) | 102% (inactive) and 111% (inactive) | 99.6% (inactive) | 115% (inactive) and 104% (inactive) | 105% (inactive) and 86% (inactive) | 105% (inactive) and 100% (inactive)
O=[N+]([O-])c1cccc(N=Cc2ccccc2)c1 | 104% (inactive) | 102% (inactive) | 104% (inactive) |  | 88.1% (inactive) | 110% (inactive) | 95.7% (inactive) | 87.4% (inactive) | 90.8% (inactive) | 102% (inactive)
Nc1ccccc1SC(CC(=O)c1ccccc1)c1cccc([N+](=O)[O-])c1 (stereo not given) | 113% (inactive) and 81.9% (inactive) | 96.5% (inactive) | 87.7% (inactive) and 88.8% (inactive) |  | 70.9% (inactive) and 95.2% (inactive) | 91.5% (inactive) and 104% (inactive) |  | 87.6% (inactive) and 55% (inactive) | 71.6% (inactive) and 61.5% (inactive) | 90.1% (inactive) and 90.7% (inactive)
CC(C)(C)OC(=O)c1ccc(NCc2cc(O)ccc2O)cc1 | 47.7% (inactive) | 50.1% (inactive) | 7.05% (active) | 2.52% (active) | -36% (active) | 25.1% (inactive) | -1.62% (active) | 5.04% (active) |  | -67.3% (active)
Cc1cccc(Cl)c1N | 121% (inactive) | 122% (inactive) | 112% (inactive) |  | 92.8% (inactive) | 107% (inactive) | 128% (inactive) | 100% (inactive) | 103% (inactive) | 108% (inactive)
Nc1nc(=S)c2[nH]cnc2[nH]1 | 29.7% (inactive) and 42.5% (inactive) | 44.6% (inactive) and 36.6% (inactive) | 29.5% (inactive) and 29.9% (inactive) |  | 4.02% (active) and 14.2% (inactive) | 32% (inactive) | 7.32% (active) and 0.0411% (active) | 10.1% (inactive) and 0.426% (active) | 16.4% (inactive) and 28.5% (inactive) | 18.7% (inactive) and 20.5% (inactive)
CCC(C)(O)CCC(C)(O)CC (stereo not given) | 116% (inactive) | 99.4% (inactive) | 108% (inactive) |  | 101% (inactive) | 114% (inactive) | 101% (inactive) | 102% (inactive) | 91% (inactive) | 111% (inactive)
O=P(O)(O)OC1C(OP(=O)(O)O)C(OP(=O)(O)O)C(OP(=O)(O)O)C(OP(=O)(O)O)C1OP(=O)(O)O.[Cu+2] (stereo not given) | 92.9% (inactive) | 126% (inactive) | 87.4% (inactive) |  | 113% (inactive) | 85.3% (inactive) | 101% (inactive) | 98.9% (inactive) | 98.2% (inactive) | 99.7% (inactive)
O=C(O)Cc1cc(=O)[nH]n(-c2ccccc2)c1=O | 116% (inactive) | 96% (inactive) | 97.9% (inactive) | 102% (inactive) | 83.5% (inactive) | 97.6% (inactive) |  | 88.3% (inactive) |  | 105% (inactive)
OCCS | 108% (inactive) | 98.8% (inactive) | 107% (inactive) |  | 105% (inactive) | 66.4% (inactive) | 100% (inactive) | 92.2% (inactive) | 98% (inactive) | 111% (inactive)
O=C(O)c1ccc2c3ccc(C(=O)O)c4c(C(=O)O)ccc(c5ccc(C(=O)O)c1c25)c43 | 91.3% (inactive) | 101% (inactive) | 101% (inactive) | 117% (inactive) | 80% (inactive) | 108% (inactive) | 111% (inactive) | 106% (inactive) |  | 107% (inactive)
COc1cc(Cl)ccc1C | 30.3% (inactive) | 109% (inactive) | 72.7% (inactive) | 90.5% (inactive) | 54.7% (inactive) | 110% (inactive) | 91.9% (inactive) | 81.7% (inactive) |  | 
Nc1nc(-c2ccccn2)cc(-c2cc(-c3ccccn3)nc(N)n2)n1 | 112% (inactive) | 102% (inactive) | 108% (inactive) | 107% (inactive) | 96.7% (inactive) | 156% (inactive) | 101% (inactive) | 106% (inactive) |  | 110% (inactive)
Clc1ccc2sc(-c3ccccc3)nc2c1 | 77.2% (inactive) | 88.1% (inactive) | 95.6% (inactive) | 126% (inactive) | 90.7% (inactive) | 92.5% (inactive) | 87% (inactive) | 92.3% (inactive) |  | 
C(#CCN1CCOCC1)CCCN1CCOCC1 | 108% (inactive) and 117% (inactive) | 104% (inactive) and 83.1% (inactive) | 102% (inactive) |  | 98.1% (inactive) and 94.7% (inactive) | 87.1% (inactive) and 104% (inactive) |  | 109% (inactive) and 113% (inactive) | 97.6% (inactive) and 89.6% (inactive) | 101% (inactive) and 98.3% (inactive)
CCOC(=O)C(N)Cc1cc(I)c(O)c(I)c1 (stereo not given) | 108% (inactive) and 120% (inactive) | 101% (inactive) and 113% (inactive) | 103% (inactive) and 98.7% (inactive) |  | 91.6% (inactive) and 89.2% (inactive) | 103% (inactive) | 100% (inactive) and 103% (inactive) | 102% (inactive) and 112% (inactive) | 81.6% (inactive) and 78.6% (inactive) | 106% (inactive) and 96% (inactive)
COC(=O)c1cc(C(=O)OC)cc([N+](=O)[O-])c1 | 109% (inactive) | 105% (inactive) | 111% (inactive) | 110% (inactive) | 109% (inactive) | 93.8% (inactive) | 102% (inactive) | 71% (inactive) |  | 106% (inactive)
